KinaseGlo FLuc = Counterscreen for Luciferase (Kinase-Glo TM) Inhibition; 0.28% of 200,000 active; AID 1379, 2008; Potency, µM (series often up to 38.3 µM), for the others: top-dose activity change, negative = inhibition, actives largely listed as inhibitors; Kinase-Glo luciferase, ATP luminescence, 8 min; Luciferin 4-monooxygenase (Photuris pensylvanica), Q27757; note: % is set by controls: 0 for no effect and ±100 for the full control effect; nearly all actives have a fitted effect of over 60% in size
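Luminescence was the read-out, taken after 8-minute incubation at ambient temperature. Luciferase turned over luciferin with 10 uM ATP in imidazole pH 7.2 buffer containing KCl, MgCl2, Tween 20 and BSA.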
FLuc modulator = qHTS profiling assay for firefly luciferase inhibitor/activator using purifed enzyme and Km concentrations of substrates (counterscreen for miR-21 project); Luciferin 4-monooxygenase (Photinus pyralis), P08659; purified FLuc, Km substrates, luminescence inhibition; Potency, µM (titrated, usually from 57.5 µM), without a hit: top-dose activity change, negative = inhibition, most hits filed as inhibitors; 6.9% of 360,000 active;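 note: plate controls were vehicle for no effect and reference inhibitor for full effect; nearly all actives have a fitted effect of over 55% in size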
Target sequence (P08659 whole entry, looked up): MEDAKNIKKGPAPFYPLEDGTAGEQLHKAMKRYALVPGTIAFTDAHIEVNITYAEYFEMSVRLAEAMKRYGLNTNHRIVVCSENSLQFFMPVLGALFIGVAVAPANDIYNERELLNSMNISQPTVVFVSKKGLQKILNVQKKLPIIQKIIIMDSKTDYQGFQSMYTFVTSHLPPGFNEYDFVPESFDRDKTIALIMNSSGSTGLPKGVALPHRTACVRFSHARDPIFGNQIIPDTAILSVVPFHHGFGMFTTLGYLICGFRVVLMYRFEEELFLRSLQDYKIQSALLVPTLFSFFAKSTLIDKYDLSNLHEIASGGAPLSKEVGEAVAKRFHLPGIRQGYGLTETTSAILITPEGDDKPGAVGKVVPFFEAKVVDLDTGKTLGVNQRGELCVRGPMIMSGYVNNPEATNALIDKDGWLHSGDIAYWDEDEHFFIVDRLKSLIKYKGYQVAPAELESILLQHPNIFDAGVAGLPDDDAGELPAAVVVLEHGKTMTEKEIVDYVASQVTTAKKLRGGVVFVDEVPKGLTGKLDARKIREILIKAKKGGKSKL
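Purified P. pyralis luciferase (10nM final) with 10uM D-luciferin and 10uM ATP (Km levels) in 50mM Tris acetate pH 7.5, 10mM Mg acetate, 0.01% Tween-20, 0.05% BSA; qHTS 6-point titration, ~60 µM downward; luminescence read.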
ELG1 genotox = qHTS screen for small molecules that induce genotoxicity in human embryonic kidney (HEK293T) cells expressing luciferase-tagged ELG1; HEK293T ELG1-luciferase reporter, luminescence, 16 h; Potency, µM (doses to about 46 µM), for the others: at the highest dose activity change, positive = activation, most hits filed as activators; 1.3% of 330,000 active; note: % of control where 0% means no effect; nearly all actives have a fitted effect of over 60% in size
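HEK293T cells expressing luciferase-tagged ELG1 were treated with compound or DMSO for 16 hr at 37°C. Luciferase activity was then read after 30 min with ONE-Glo at room temperature; rising signal flags genetic stress.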
SMN2 splice enh = qHTS Assay for Enhancers of SMN2 Splice Variant Expression; HEK293 SMN2-luciferase splicing reporter, luminescence, 30-36 h; Potency, µM (series often up to 46.1 µM), inactives show top-dose activity change, positive = activation, usual class: activators; 2.8% of 210,000 active; AID 1458, 2008; note: % of control where 0% means no effect; nearly all actives have a fitted effect of over 55% in size
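qHTS luciferase splicing reporter: luminescence rises when SMN2 exon 7 is included in transfected HEK293 cells. Compound exposure lasted 30-36 h at 37C, with 4.5 mM final sodium butyrate as control, followed by a ONE-Glo read.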
NPC1 prom act = qHTS Assay for NPC1 Promoter Activators | Huh7 NPC1 promoter luciferase reporter, 24 h | Potency, µM (top dose mostly 9.22 µM), for the others: at the top dose activation, usual class: activators | 2.4% of 320,000 active | AID 485313, 2010; note: % of control where 0% means no effect; nearly all actives have a fitted effect of over 60% in size
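Luciferase expression driven by the NPC1 promoter was measured in stably transfected Huh7 cells after a 24 h compound incubation, using a luciferase reagent and a luminescence read.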
Rab9 prom act = qHTS Assay for Rab9 Promoter Activators | Huh7 Rab9 promoter-luciferase reporter, luminescence, 24 h | Potency, µM (series often up to 9.22 µM), for the others: at the highest dose activation, negative = inhibition, actives largely listed as activators | AID 485297, 2010 | 2.8% of 320,000 active; note: % of control where 0% means no effect; nearly all actives have a fitted effect of over 60% in size
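Quantitative HTS format; Huh7 Rab9-luciferase reporter cells (1500/well) receive compound 2 h post-plating, incubate 24 h at 37 °C, then get luciferase reagent for 10 min before luminescence reading.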
The depositor's hits bear a star. In the library only some 7.5% were active in any assay of this set; here they are far more common. Calls come from the whole dose curve; as a rule, active = well fitted curve in the direction sought with a large enough effect; inconclusive = small, poorly fitted or top-dose-only effect, or another doubt; inactive = no such curve, though single readings can be large; an effect the other way counts as inactive or inconclusive. Potency is the fitted concentration of half-maximal effect.

For O=C(Nc1ccc(C(=O)OCc2cc(=O)n3c4c(sc3n2)CCCC4)cc1)c1ccc(Cl)cc1 the results were FLuc modulator 2.3%.
For CCC(=O)Nc1ccc(N2CCN(C(=O)c3ccco3)CC2)c(Cl)c1 the results were FLuc modulator -1.5%, ELG1 genotox -2.7%, NPC1 prom act -2.8% and Rab9 prom act -3.9%.
Screening COc1ccccc1-n1cnnc1SCc1csc(-c2ccccc2)n1 returned KinaseGlo FLuc -1.8%, FLuc modulator -5.8%, ELG1 genotox -10.0%, SMN2 splice enh -8.5%, NPC1 prom act 0.3% and Rab9 prom act -2.8%.
Screening O=C(N/N=C/c1c[nH]c2ccccc12)c1cccc(O)c1 returned FLuc modulator 10.7µM*, ELG1 genotox 17.3%, NPC1 prom act -0.3% and Rab9 prom act -4.4%.
For CC(C)c1cc(C(N)=O)c(NC(=O)c2cccc(COc3ccc(Cl)cc3)c2)s1 the results were KinaseGlo FLuc -5.5%, FLuc modulator 1.51µM*, ELG1 genotox 0.731µM*, SMN2 splice enh 1.78µM*, NPC1 prom act 0.316µM* and Rab9 prom act 2µM*.
For Cc1ccccc1Nc1c(-c2ccco2)nc2c(C)cccn12 the results were FLuc modulator 13.5µM* and SMN2 splice enh 15.8µM*.
Cc1ccc(OCc2ccc(C(=O)NN)o2)c([N+](=O)[O-])c1 was read as FLuc modulator inconclusive, ELG1 genotox 2.9%, NPC1 prom act 8.7% and Rab9 prom act -2.7%.
`O=C(OC(C(=O)NCc1ccco1)c1ccc(Cl)cc1)c1cccs1` (stereo not given) gave FLuc modulator -2.7%, ELG1 genotox -2.6%, NPC1 prom act 1.5% and Rab9 prom act 6.4%.
`CCOC(=O)C1=C(COC(=O)Cc2ccc(Cl)cc2)NC(=O)NC1C` (stereo not given) gave FLuc modulator 2.1%, ELG1 genotox 0.5%, NPC1 prom act -1.4% and Rab9 prom act 3.6%.
For COc1ccc(/C=C/C(=O)NCCN=C2NS(=O)(=O)c3ccccc32)cc1 the results were KinaseGlo FLuc 1.2%, FLuc modulator 15.1µM*, ELG1 genotox -4.7%, SMN2 splice enh 7.9%, NPC1 prom act -1.6% and Rab9 prom act -9.5%.
`CC(C)C(=O)Nc1ccc(NC(=O)c2cccs2)cn1` gave KinaseGlo FLuc 8.7%, FLuc modulator inconclusive, ELG1 genotox 18.4µM*, SMN2 splice enh 7.1%, NPC1 prom act inconclusive and Rab9 prom act inconclusive.
`Cc1ccc(-n2ncc3c(NNC(=O)c4ccco4)ncnc32)cc1Cl` gave FLuc modulator 8.49µM*, ELG1 genotox inconclusive, NPC1 prom act 14.8% and Rab9 prom act 9.2%.
For CCCN(CCC)CCCNC(=O)C1CCN(c2nc3ccc(CC)cc3s2)CC1 the results were FLuc modulator 12µM* and SMN2 splice enh 27.9%.
Screening CS(=O)(=O)N1CCCC(C(=O)Nc2ccc3c(c2)OCCO3)C1 (stereo not given) returned KinaseGlo FLuc -0.6%, FLuc modulator -3.0%, ELG1 genotox 6.9%, SMN2 splice enh -13.6%, NPC1 prom act 6.4% and Rab9 prom act -3.6%.
`CC(C)(C)c1ccc(NC(=O)CCNC(=O)c2ccco2)cc1` gave FLuc modulator inconclusive, ELG1 genotox 5.7%, NPC1 prom act 1.9% and Rab9 prom act 0.3%.
Screening Cc1[nH]n(-c2ccccc2)c(=O)c1N=Nc1ccc(Cl)cc1 returned FLuc modulator -18.5%, ELG1 genotox -1.8%, NPC1 prom act 22.9% and Rab9 prom act 13.3%.
C=CCn1c(C)cc(C(=O)COC(=O)c2cncc(Br)c2)c1C was read as FLuc modulator 1.9µM*, ELG1 genotox 14.3%, NPC1 prom act 24.1% and Rab9 prom act inconclusive.
COc1ccc(-c2nnc(SC(C)C(=O)Nc3ccc4c(c3)OCCO4)o2)cc1 (stereo not given) was read as KinaseGlo FLuc 1.6%, FLuc modulator inconclusive, ELG1 genotox 5.8µM*, SMN2 splice enh 17.8µM*, NPC1 prom act 18.1% and Rab9 prom act inconclusive.
For CCOC(=O)C1C(=O)C=C(Nc2ccccc2F)CC1c1ccccc1 (stereo not given) the results were KinaseGlo FLuc 3.2%, FLuc modulator 16.9µM*, ELG1 genotox 12.4%, SMN2 splice enh inconclusive, NPC1 prom act inconclusive and Rab9 prom act inconclusive.
`COc1ccc(-n2c(C)cc(C(=O)COC(=O)c3ccc(O)cc3O)c2C)cc1` gave FLuc modulator inconclusive, ELG1 genotox -3.5%, NPC1 prom act -4.3% and Rab9 prom act -16.4%.
`CCCCCN=C(C)c1c(O)c2ccccc2oc1=O` gave FLuc modulator 16.9µM*, ELG1 genotox inconclusive, NPC1 prom act inconclusive and Rab9 prom act inconclusive.
Screening Cc1ccc2nc(-c3ccncc3)c(Nc3ccccc3C)n2c1 returned FLuc modulator -1.8% and SMN2 splice enh 11.2µM*.
For Cc1nc(S/C(=C/c2ccc(-c3cccc(Cl)c3)o2)C(=O)O)n[nH]1 the results were KinaseGlo FLuc -3.8%, FLuc modulator 5.36µM*, ELG1 genotox -4.4%, SMN2 splice enh -23.3%, NPC1 prom act 0.2% and Rab9 prom act 3.6%.
Screening COc1ccccc1N1CCN(c2csc3ccccc3c2=O)CC1 returned FLuc modulator 10.7µM*.
`Cn1cccc1-c1cc(C(=O)N/N=C/c2ccc(Cl)cc2)[nH]n1` gave FLuc modulator inconclusive, ELG1 genotox -2.5%, NPC1 prom act 2.8% and Rab9 prom act -2.6%.
Screening CCN(C(=O)COC(=O)COc1ccc(Cl)c(C)c1)C1CCS(=O)(=O)C1 (stereo not given) returned FLuc modulator 1.6%, ELG1 genotox 0.3%, NPC1 prom act -3.7% and Rab9 prom act -2.1%.
`O=C(N=Nc1c(O)[nH]c2ccc(F)cc12)c1ccc(NS(=O)(=O)c2cccs2)cc1` gave FLuc modulator inconclusive, ELG1 genotox 0.9%, NPC1 prom act 3.5% and Rab9 prom act 7.1%.
Cc1ccc(NC(=O)c2cc(NC(=O)c3ccco3)ccc2N2CCOCC2)cc1Cl was read as KinaseGlo FLuc -0.5%, FLuc modulator 4.6%, ELG1 genotox 8.5%, SMN2 splice enh -4.4%, NPC1 prom act -9.7% and Rab9 prom act -0.3%.

Screens: PubChem, National Center for Advancing Translational Sciences (NCATS)
